# Screen size: about 5,500 compounds; about 2,000 (36%) were called active. Not shown: some 18% with an inconclusive outcome. This is one part of the list. A number with no mark means an inactive call. No stated cut-off is given here; in the data, active means normalized growth mostly below about 0.91 (no sharp cut-off); inconclusive means no clear call, values can overlap the other calls; inactive means mostly above about 0.92.
# Test: chemical genetic growth profiling, strain panel (AID 1159580);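 further: tested at 20 µM; growth read once vehicle control cultures reached saturation at 30 °C; 1 = growth at the plate median or of vehicle wells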
# Conditions: S. cerevisiae deletion strains, growth OD
smiles,measurement,setting,value
C/C(Cc1nnn(-c2cc(C)on2)n1)=N/OC(=O)Nc1ccc(Cl)cc1,normalized growth,"locus YAR019C, strain CDC15, stronger effect = lower value",0.989
same,normalized growth,"locus YBL105C, strain PKC1, stronger effect = lower value",0.978
same,normalized growth,"locus YBR135W, strain CKS1, stronger effect = lower value",0.988
same,normalized growth,"locus YBR136W, strain MEC1, stronger effect = lower value",0.985
same,normalized growth,"locus YBR160W, strain CDC28, stronger effect = lower value",0.993
same,normalized growth,"locus YDL017W, strain CDC7, stronger effect = lower value",0.974
same,normalized growth,"locus YDL028C, strain MPS1, stronger effect = lower value",0.989
same,normalized growth,"locus YDL101C, strain DUN1, stronger effect = lower value",1
same,normalized growth,"locus YDL108W, strain KIN28, stronger effect = lower value",0.982
same,normalized growth,"locus YDL132W, strain cdc53, stronger effect = lower value",0.975
same,normalized growth,"locus YDL214C, strain PRR2, stronger effect = lower value",0.956
same,normalized growth,"locus YDR052C, strain DBF4, stronger effect = lower value",0.988
same,normalized growth,"locus YDR054C, strain cdc34, stronger effect = lower value",0.975
same,normalized growth,"locus YDR226W, strain ADK1, stronger effect = lower value",0.97
same,normalized growth,"locus YDR477W, strain SNF1, stronger effect = lower value",0.899
same,normalized growth,"locus YER123W, strain YCK3, stronger effect = lower value",0.954
same,normalized growth,"locus YER133W, strain GLC7, stronger effect = lower value",0.95
same,normalized growth,"locus YFL009W, strain cdc4, stronger effect = lower value",0.98
same,normalized growth,"locus YFL029C, strain CAK1, stronger effect = lower value",0.992
same,normalized growth,"locus YFR003C, strain YPI1, stronger effect = lower value",0.979
same,normalized growth,"locus YFR019W, strain FAB1, stronger effect = lower value",0.989
same,normalized growth,"locus YFR028C, strain CDC14, stronger effect = lower value",0.975
same,normalized growth,"locus YGR040W, strain KSS1, stronger effect = lower value",0.941
same,normalized growth,"locus YGR052W, strain FMP48, stronger effect = lower value",0.971
same,normalized growth,"locus YGR092W, strain DBF2, stronger effect = lower value",0.877
same,normalized growth,"locus YHR030C, strain SLT2, stronger effect = lower value",0.733 (active)
same,normalized growth,"locus YHR079C, strain IRE1, stronger effect = lower value",0.754
same,normalized growth,"locus YHR082C, strain KSP1, stronger effect = lower value",1.05
same,normalized growth,"locus YHR205W, strain SCH9, stronger effect = lower value",0.787
same,normalized growth,"locus YIL147C, strain SLN1, stronger effect = lower value",0.973
same,normalized growth,"locus YJL095W, strain BCK1, stronger effect = lower value",0.793
same,normalized growth,"locus YJL128C, strain PBS2, stronger effect = lower value",0.921
same,normalized growth,"locus YJL157C, strain FAR1, stronger effect = lower value",0.956
same,normalized growth,"locus YJR016C, strain ILV3, stronger effect = lower value",0.977
same,normalized growth,"locus YJR066W, strain TOR1 (second series), stronger effect = lower value",0.6 (active)
same,normalized growth,"locus YJR066W, strain TOR1, stronger effect = lower value",0.992
same,normalized growth,"locus YKL048C, strain ELM1, stronger effect = lower value",0.994
same,normalized growth,"locus YKL067W, strain YNK1, stronger effect = lower value",0.946
same,normalized growth,"locus YKL101W, strain HSL1, stronger effect = lower value",0.929
same,normalized growth,"locus YKL193C, strain SDS22, stronger effect = lower value",0.977
same,normalized growth,"locus YKL203C, strain TOR2, stronger effect = lower value",1.03
same,normalized growth,"locus YLR113W, strain HOG1, stronger effect = lower value",0.826 (active)
same,normalized growth,"locus YLR133W, strain CKI1, stronger effect = lower value",0.96
same,normalized growth,"locus YLR403W, strain SFP1, stronger effect = lower value",0.933
same,normalized growth,"locus YML070W, strain DAK1, stronger effect = lower value",0.944
same,normalized growth,"locus YMR001C, strain CDC5, stronger effect = lower value",0.983
same,normalized growth,"locus YMR205C, strain PFK2 (second series), stronger effect = lower value",0.936
same,normalized growth,"locus YMR277W, strain FCP1, stronger effect = lower value",0.978
same,normalized growth,"locus YNL006W, strain LST8, stronger effect = lower value",0.98
same,normalized growth,"locus YNL020C, strain ARK1, stronger effect = lower value",0.923
same,normalized growth,"locus YNL161W, strain CBK1, stronger effect = lower value",0.973
same,normalized growth,"locus YNL183C, strain NPR1, stronger effect = lower value",0.977
same,normalized growth,"locus YNL207W, strain RIO2, stronger effect = lower value",0.981
same,normalized growth,"locus YNL222W, strain SSU72, stronger effect = lower value",0.993
same,normalized growth,"locus YNL307C, strain MCK1 (second series), stronger effect = lower value",0.907
same,normalized growth,"locus YOL078W, strain AVO1, stronger effect = lower value",0.986
same,normalized growth,"locus YOL136C, strain PFK27, stronger effect = lower value",0.946
same,normalized growth,"locus YOR061W, strain CKA2, stronger effect = lower value",0.988
same,normalized growth,"locus YOR119C, strain RIO1, stronger effect = lower value",1.01
same,normalized growth,"locus YOR231W, strain MKK1, stronger effect = lower value",0.954
same,normalized growth,"locus YOR329C, strain SCD5, stronger effect = lower value",0.982
same,normalized growth,"locus YPL031C, strain PHO85, stronger effect = lower value",0.924
same,normalized growth,"locus YPL153C, strain RAD53, stronger effect = lower value",0.953
same,normalized growth,"locus YPL204W, strain HRR25, stronger effect = lower value",0.954
same,normalized growth,"locus YPL209C, strain IPL1, stronger effect = lower value",0.985
same,normalized growth,"locus YPL256C, strain CLN2, stronger effect = lower value",0.86
same,normalized growth,"locus YPR025C, strain CCL1, stronger effect = lower value",0.991
same,normalized growth,"locus YPR106W, strain ISR1, stronger effect = lower value",0.98
same,normalized growth,"locus YPR111W, strain DBF20, stronger effect = lower value",0.975
same,normalized growth,"strain NNK1, stronger effect = lower value",0.967
same,normalized growth,"strain TSCII, stronger effect = lower value",0.98

# — PubChem BioAssay AID1159580 (chemical genetic matrix, 2015)
